# According to PMC7819943, “Rice protein-binding microarrays: a tool to detect cis-acting elements near promoter regions in rice”:
# Whole data set: some 68,000 sequences, median “fluorescence intensity (a.u.)” near 9,100, cut for the highest 2% near 16,000. The sample holds the highest values, similar sequences and a random draw of the others, so the mix is not that of the screen.
# Target: OsWRKY34 (Oryza sativa, UniProt Q0JBA9 1-250)
# Assay: protein-binding microarray (RPBM); PBS, 2% BSA, 51.3 ng/ul salmon testes DNA, 50 uM zinc acetate, 200 nM TF, 25 C, 1 h; high values mean tight binding
# Details: protein: recombinant; tags: N-terminal polyhistidine and DsRed monomer fusion (pET32a); label: CyDye5-dUTP incorporated in the synthesized complementary strand; 3' TTTTT single-stranded linker to array surface; dsDNA, one strand shown
# In short: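 Per-feature fluorescence intensity (arbitrary units), read on an Axon 4000B scanner, is the binding signal. Transcription factors carrying an N-terminal polyhistidine tag and DsRed fusion were expressed in E. coli BL21-CodonPlus and purified on Ni–NTA. A custom Agilent array, made double-stranded by primer extension with Cy5-dUTP and blocked with 2% BSA, was incubated with 200 nM protein in PBS, 2% BSA, salmon testes DNA and 50 µM zinc acetate at 25 °C for 1 h and then washed.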
# Chain of OsWRKY34 (Q0JBA9 entry or part of it): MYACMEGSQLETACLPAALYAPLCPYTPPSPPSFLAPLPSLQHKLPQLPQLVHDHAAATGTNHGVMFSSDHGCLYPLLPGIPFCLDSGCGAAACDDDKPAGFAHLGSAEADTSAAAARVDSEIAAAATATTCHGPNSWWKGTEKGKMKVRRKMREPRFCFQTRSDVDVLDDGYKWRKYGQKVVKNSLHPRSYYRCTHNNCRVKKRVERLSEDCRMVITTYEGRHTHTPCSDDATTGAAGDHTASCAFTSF
row,Sequence,binding signal
1,GTCCCGGGCACCGACCACGATCCGTTCCCGCCACACAAACCGGAGTCACCTAGTGCAG,8080 fluorescence intensity (a.u.)
2,GTCGTCGTCTTCGTCTCGAGTTCTTGGTTGGTTGGATCTACGGAGTCACCTAGTGCAG,19400 fluorescence intensity (a.u.)
3,ACAGCGACCTTTTGCTGCAAAGCTTTGTTGGGTTTGGGCTCGGAGTCACCTAGTGCAG,8470 fluorescence intensity (a.u.)
4,TCCACTTCCAACATCTACTATCTTTTCTCACGCTTTTTCCCGGAGTCACCTAGTGCAG,8630 fluorescence intensity (a.u.)
5,TTTGACCAACCGAAACTCGACGGCCCACCCACCAACCACCCGGAGTCACCTAGTGCAG,9420 fluorescence intensity (a.u.)
6,TAACGATTTTTTTTTTGGGAGGGTGGGGATTTTTTTTTTCCGGAGTCACCTAGTGCAG,24100 fluorescence intensity (a.u.)
7,CGTGCCGCCGCCGCCGCCGCCATCCTCCGGCAACAACGGCCGGAGTCACCTAGTGCAG,9650 fluorescence intensity (a.u.)
8,ATTCTGTTGCGTCATCATGTTCCTGTCTACAGAGCTATACCGGAGTCACCTAGTGCAG,8840 fluorescence intensity (a.u.)
9,ACCTAATATTTCCCGTGTTCTCTTCTACGAAAACGTATTTCGGAGTCACCTAGTGCAG,10500 fluorescence intensity (a.u.)
10,ATGATCATAGCCATTTTTCCTCGCTTTAAATATTTGCTACCGGAGTCACCTAGTGCAG,8490 fluorescence intensity (a.u.)
11,CATCCGACCTCAACTCCTCTGTCCTCTACTACGCATCTCTCGGAGTCACCTAGTGCAG,14100 fluorescence intensity (a.u.)
12,AGCCATCTATCACCATGGCTGAAGCCATGTTATATATATCCGGAGTCACCTAGTGCAG,8560 fluorescence intensity (a.u.)
13,AGAATTACTGCTGCTTTATTTACTTTTCTTCCATTGGTTTCGGAGTCACCTAGTGCAG,13000 fluorescence intensity (a.u.)
14,GGTTGCGTTGTTGCGGGCGTTGTTGCGGGCGGGCGGTCAGCGGAGTCACCTAGTGCAG,16600 fluorescence intensity (a.u.)
15,ATGAGTGATTGATTTCTTGTTTATAGGAGTGGGTTGTTCACGGAGTCACCTAGTGCAG,11200 fluorescence intensity (a.u.)
16,CGTTGACTCCATCTCTTTAACATATTTTAGGAGCATGCTTCGGAGTCACCTAGTGCAG,8610 fluorescence intensity (a.u.)
17,TTTGACATCATTGACTTTTTAGCACATATTTGACCGTTCGCGGAGTCACCTAGTGCAG,14400 fluorescence intensity (a.u.)
18,CATGTCGTCGTCGTGGTGGTGGTGGTGGTGGTGGGGCGGGCGGAGTCACCTAGTGCAG,43400 fluorescence intensity (a.u.)
19,ATAGTTTGTTGTTTCCCAGACATAATTTTTACTAGCTTATCGGAGTCACCTAGTGCAG,9630 fluorescence intensity (a.u.)
20,TTTACTAAACTCGATCAGTTCTTCCCATATACTCTTGTGACGGAGTCACCTAGTGCAG,9070 fluorescence intensity (a.u.)
21,AGTTAGTCAAGCGTATCCTATTTTACGTGCCCGCGCGAATCGGAGTCACCTAGTGCAG,9610 fluorescence intensity (a.u.)

row,Sequence,binding signal
1,GCTGTACCAGTACTGACCGGGGTGGGGTGGCGGGAGCGGACGGAGTCACCTAGTGCAG,14600 fluorescence intensity (a.u.)
2,GGCACGCTACTACTCCTACTATATGATAAAAAAACACTACCGGAGTCACCTAGTGCAG,8150 fluorescence intensity (a.u.)
3,ACTCTCTTCCTCACGACGCACCACGGGCTAGCCACTCCTACGGAGTCACCTAGTGCAG,8340 fluorescence intensity (a.u.)
4,CACAACTATTTCTACTTTTATCATTCCTACCTTTTCTAATCGGAGTCACCTAGTGCAG,8180 fluorescence intensity (a.u.)
5,ACCCGAGATCTGATTCACTACCGCCGCCGGATCAAGCCACCGGAGTCACCTAGTGCAG,8320 fluorescence intensity (a.u.)
6,GATGATGATGATTTTGGTAGGAGATATGGATCGTGTTGGTCGGAGTCACCTAGTGCAG,11300 fluorescence intensity (a.u.)
7,TCCTCTGTTTTACACTTGCATTCCTATCAGAATCCTATATCGGAGTCACCTAGTGCAG,9540 fluorescence intensity (a.u.)
8,ATACAACTTCGTCTGGCGCCCTCAATCGATCTCGCTCTATCGGAGTCACCTAGTGCAG,9870 fluorescence intensity (a.u.)
9,GGCGGAGCTCGGGATGTGGGAGGAGGAGGGCTATTTATTCCGGAGTCACCTAGTGCAG,14400 fluorescence intensity (a.u.)
10,ATTTTATCACCCTGCTTAGAGTTTCGCCCGGAGCCATGAACGGAGTCACCTAGTGCAG,10700 fluorescence intensity (a.u.)
11,CTTTCTTCTGTGTGGTGGGTTTTAGCCGGTTTCTCGCAATCGGAGTCACCTAGTGCAG,18400 fluorescence intensity (a.u.)
12,GTGTAACTTGTTTTGCTAGGGTTTTTGATTGCTTTTTACTCGGAGTCACCTAGTGCAG,12000 fluorescence intensity (a.u.)
13,CGGGAGGGCGAGAGGGTTTTCGGAGCGGGAGGGGAAGATGCGGAGTCACCTAGTGCAG,15200 fluorescence intensity (a.u.)
14,GATCAACGAACACTCGTGGGCCGTAGGCGGAGGCGCAAGTCGGAGTCACCTAGTGCAG,62600 fluorescence intensity (a.u.)
15,ACGTGTACGGCGCGGGGTGGAGGTGAGGGGTGGTGGGGCCCGGAGTCACCTAGTGCAG,18000 fluorescence intensity (a.u.)
16,TTTCCCTGATCCTTTTCCTAACCCAGTGGCAGGCATCTTTCGGAGTCACCTAGTGCAG,9990 fluorescence intensity (a.u.)
17,GCCTGCTGTTCCTTTTAGTTTCTCCAAGCTCCTGCCAACACGGAGTCACCTAGTGCAG,8320 fluorescence intensity (a.u.)
18,CTTCCTTCCTAACGTATCGCCCACATTCCTCCACGTCTCCCGGAGTCACCTAGTGCAG,8980 fluorescence intensity (a.u.)
19,ACTTTTTAAAACATGTTTGACCGTTCATCTTATTCAAAAACGGAGTCACCTAGTGCAG,8410 fluorescence intensity (a.u.)
20,CGAGGTGTGTCTCTCTCCCGTTCACCCGTCCGTATCCTTCCGGAGTCACCTAGTGCAG,11100 fluorescence intensity (a.u.)
21,GATATTGGAGGTGCATCTGTTAGGGTTCGGGTTCTCTCTACGGAGTCACCTAGTGCAG,16700 fluorescence intensity (a.u.)
